p53 reactivator = restores transcriptional activity of mutant p53 | Potency, µM (titrated, usually from 92.2 µM), for the others: top-dose activity change, positive = activation, hits mostly activators | H1299 p53-A138V BP100-luciferase reporter, luminescence, 24 h | hit rate 0.063% among 320,000 | AID 504706; note: potency is the fitted concentration of half-maximal effect; % of control where 0% means no effect; nearly all actives have a fitted effect of over 45% in size
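H1299 (p53-null), stable ts p53-A138V + BP100-Luc; 1000 cells/well, Opti-MEM/10% FBS; cpd 4 pt, 1:5; 24 h, 37 deg C, 5% CO2; detection reagent 10 min RT; luminescence.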
Six1-Eya2 inh = Six1/Eya2 interaction inhibition; AlphaScreen GST-Six1/His-Eya2 binding, biochemical; active compounds read low; activity change, % (test concentration not listed); hit rate 0.56% among 360,000; AID 651725; in the data active = activity change below about -65%; inconclusive = mostly about -30% to -63%; note: % is set by controls: 0 for no effect and ±100 for the full control effect
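GST-Six1 + His-Eya2 (5X stock: 250/500 nM); Tris pH 8.0, 300 mM NaCl, 0.05% BSA, 0.02% Tween 20; GSH donor/Ni acceptor beads; 1 h 37 °C dark; AlphaScreen readout.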
RORgamma inh = ROR gamma (mouse) transcription inhibition; Drosophila S2 Gal4-RORgamma UAS-luciferase reporter, 20 h; P51450; AID 2551; hit rate 5.4% among 310,000; Potency, µM (highest dose often 53.6 µM), inactives show at the highest dose activity change, negative = inhibition, most hits filed as inhibitors; note: potency is the fitted concentration of half-maximal effect; % is set by controls: 0 for no effect and ±100 for the full control effect; nearly all actives have a fitted effect of over 60% in size
Target sequence (P51450 whole entry, looked up, the tested form may be a part): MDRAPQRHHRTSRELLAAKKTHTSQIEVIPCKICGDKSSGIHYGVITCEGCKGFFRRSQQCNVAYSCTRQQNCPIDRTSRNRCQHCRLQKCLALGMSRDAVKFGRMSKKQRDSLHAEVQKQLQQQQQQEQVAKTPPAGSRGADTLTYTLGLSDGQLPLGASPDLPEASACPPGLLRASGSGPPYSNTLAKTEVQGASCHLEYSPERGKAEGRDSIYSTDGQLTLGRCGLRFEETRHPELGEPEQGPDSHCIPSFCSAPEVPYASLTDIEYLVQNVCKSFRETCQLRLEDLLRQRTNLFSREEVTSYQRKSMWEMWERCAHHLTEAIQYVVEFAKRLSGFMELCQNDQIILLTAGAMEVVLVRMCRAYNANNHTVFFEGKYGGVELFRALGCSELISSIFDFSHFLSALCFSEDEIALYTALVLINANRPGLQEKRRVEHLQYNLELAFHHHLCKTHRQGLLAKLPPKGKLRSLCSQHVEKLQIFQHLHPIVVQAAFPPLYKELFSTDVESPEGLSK
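Luciferase reporter read in Schneider cells carrying Gal4-RORγ (mouse) and UAS-Photinus luciferase; cells given compound 1 h before 700 uM copper sulfate induction, then incubated 20 h at ambient temperature.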
VP16 counter = counter-screen for ROR gamma inhibitors: Gal4-VP16 reporter. Drosophila S2 Gal4-VP16 UAS-luciferase, luminescence, 20 h. Potency, µM (series often up to 53.6 µM), without a hit: at the top dose activity, negative = inhibition, hits mostly inhibitors. hit rate 3.5% among 310,000. AID 2546;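 note: Gal4-VP16 expression switched on by copper sulfate through the metallothionein promoter; potency is the fitted concentration of half-maximal effect; % is set by controls: 0 for no effect and ±100 for the full control effect; nearly all actives have a fitted effect of over 50% in size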
CtBP-E1A inh = CtBP/E1A binding inhibition; AlphaScreen GST-E1A/His-CtBP binding, 1536-well; active compounds read low; activity change, % (test concentration not listed); hit rate 0.49% among 340,000; in the data active = activity change below about -65%; inconclusive = mostly about -30% to -63%; note: % is set by controls: 0 for no effect and ±100 for the full control effect
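AlphaScreen with 125 nM GST-E1A and 125 nM His-CtBP (5X stocks) in Tris pH 8.0, 300 mM NaCl, BSA, Tween 20, TCEP. Compounds preincubated 2 h at 37 deg C, then glutathione donor/nickel acceptor beads added for 1 h at 37 deg C in dark.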
Active calls of the source: *; ? = inconclusive; . = no result given; [ ] = remark or other dose. This is a sample that favours compounds with a hit; in the whole collection about 5.4% have one here. Unless noted, calls come from the whole dose curve; as a rule, active = well fitted curve in the direction sought with a large enough effect; inconclusive = small, poorly fitted or top-dose-only effect, or another doubt; inactive = no such curve, though single readings can be large; an effect the other way counts as inactive or inconclusive.

SMILES	p53 reactivator	Six1-Eya2 inh	RORgamma inh	VP16 counter	CtBP-E1A inh
COCCCNC(=S)NNC(=O)c1ccccn1	-2%	-93*	14µM*	0%	-87*
COC(=O)COc1ccc(Oc2cc(C)nc(SC)n2)nn1	?	2	-6%	-5%	11
C=C(C)COc1ccc(-c2[nH]ncc2-c2ccc(OC)c(OC)c2)c(O)c1	-7%	-25	1.8µM*	2.5µM*	-5
Oc1ccccc1-c1nnc(COc2ccc(Cl)cc2Cl)o1	?	2	2.5µM*	4.5µM*	0
CC(C)C[C@H](NC(=O)c1[nH]cnc1C(=O)Nc1ccc(Cl)cc1)C(=O)OC(C)(C)C	4%	2	2.8µM*	4µM*	-8
CC[C@H]1C2=C3C(CC[C@H]4C(OCc5ccc(F)cc5C(F)(F)F)OC[C@](C)([C@@H]34)N(C(=O)OC(C)(C)C)C2)C(COC)C1COC (stereo partly drawn)	.	.	-5%	5%	.
COc1ccc(CC(=O)NNC(=O)c2ccccn2)cc1	.	?	?	-21%	-74*
CN(C)/C=C/C(=O)c1ccc([N+](=O)[O-])c(CS(=O)(=O)c2ccc(Cl)cc2)c1	-3%	-4	33%	7%	2
O=C(NC(=S)N1CCN(c2nc(-c3ccccc3)cs2)CC1)c1cncc(Br)c1	-2%	-13	0.22µM*	0.22µM*	-18
Cc1nn(Cc2ccccc2)c(Cl)c1/C=C/C(=O)OC(C(=O)NC(N)=O)C(C)C (stereo not drawn)	-4%	-2	-3%	4%	-2
Cc1occc1C(=O)NN=C1C2CC3CC(C2)CC1C3	13µM*	-2	34%	22%	-4
Cc1cc(C(=O)CCl)c(C)n1CCc1ccc(Cl)cc1	-7%	-10	13µM*	?	-16
CNc1c(C(=O)O)ccc2c1C(=O)c1ccccc1C2=O	45%	-15	-22%	?	0
COc1ccc(CNC(=S)Nc2cccc(C)c2C)cc1	-11%	-6	2.5µM*	7.9µM*	6
COc1cccc(-c2nc(CS(=O)(=O)CC(=O)NC3CCCCCC3)c(C)o2)c1	-3%	2	0%	6%	-1
Cc1nc2nc(SCC(N)=O)[nH]c2cc1Br	-13%	-6	-12%	-5%	-1
Cc1nc2ccc3nc(NC(=O)c4ccc5c(c4)OCCO5)sc3c2s1	3%	31	-37%	-2%	16
COc1ccc(CN(Cc2nc3ccccc3c(=O)[nH]2)C(=O)NC2CCCCC2)cc1	-4%	-2	13µM*	?	0
CCCN1CCC(=O)N(C(CSc2ccc(Br)cc2)c2ccccc2)CC1 (stereo not drawn)	.	.	37%	29%	.
CC1(C)OC(c2ccccc2)=C/C(=C\C=N\NC(=O)c2ccncc2)O1	-1%	-21	0.4µM*	0.56µM*	-9
COc1ccc(O)c(/C=N/NC(=O)c2ccc(N3CCCC3=O)cc2)c1	7%	?	2.2µM*	?	-71*
CCC(C)NC(=O)CSc1nnc(-c2cc(-c3ccc(C)cc3)nc3ccccc23)n1N (stereo not drawn)	1%	4	40%	11%	-3
O=C(NN=C1CCC(=NNC(=O)c2ccccn2)CC1)c1ccccn1	8%	-67*	-15%	2%	-75*
Cn1c(N)c(C(=O)COC(=O)C2(c3ccc(Cl)cc3)CCCC2)c(=O)n(C)c1=O	-1%	-2	35%	-5%	3
CC(C)COc1ccc(CNC(=S)NCc2ccccc2)cc1	-5%	-1	7.1µM*	18µM*	-6
SMILES	p53 reactivator	Six1-Eya2 inh	RORgamma inh	VP16 counter	CtBP-E1A inh
COc1ccccc1C=NN1C(=O)CSC1=S	.	-27	.	.	?
CCN=C1NN=C(c2cc(C)n(Cc3ccco3)c2C)CS1	28%	-11	0.28µM*	?	-7
COc1cccc(C(=O)NNC(=O)c2ccc3ccccc3c2)c1	.	4	.	.	9
COCCN(C(=S)Nc1ccc(C)cc1C)C(C)c1cccs1 (stereo not drawn)	-3%	7	?	?	.
CCCC(=O)Nc1ccccc1NC(=O)CCC	?	9	0%	3%	5
CCc1nc(N2CCN(C(=O)CCl)CC2)c2c3c(sc2n1)CC(C)CC3 (stereo not drawn)	.	-3	16µM*	?	3
COCCCn1c(SCC(=O)N2CCOCC2)nc2cc(Cl)ccc2c1=O	-11%	5	.	.	-1
Cc1ccc(CCC(=O)Nc2ncc(Cc3cccc(Cl)c3Cl)s2)o1	16%	-2	35µM*	?	-5
CC(C)CC1NC(=S)N(C2CCCCC2)C1=O (stereo not drawn)	8%	2	?	?	3
CCNC(=S)NNC(=O)c1cc(-c2ccc(OCC)cc2)nc2ccccc12	-8%	-11	20%	1%	-3
CCOC(=O)N1CCN(c2ccnc3cc(Cl)ccc23)CC1	-4%	0	-13%	-11%	1
CN(C(=S)Nc1ccc(F)cc1)C1(c2ccccc2Cl)CCCCC1=O (stereo not drawn)	-11%	-1	8.9µM*	-4%	2
Cc1sc2nc3ccc(NCc4ccco4)nn3c(=O)c2c1C	?	-66*	9%	-2%	?
O=C(Nc1nnc(SCc2ccc(Cl)cc2)s1)c1ccco1	3%	1	-7%	0%	6
COc1ccccc1N1CCN(C(=S)Nc2ccc3nc(N4CCOCC4)cc(C)c3c2)CC1	11%	-12	4.5µM*	?	-6
CC(C)C(=O)Nc1ccc(NC(=O)c2cccc3c(Br)cccc23)cc1	2%	-7	-1%	-1%	4
COc1cccc(NC(=O)CSc2nc(C)cs2)c1	10%	0	20%	-5%	1
CC1=C(C(=O)OCc2ccccc2)C(c2ccc3ccccc3c2)NC(=O)N1CCCCCC(=O)O (stereo not drawn)	3%	-8	7.9µM*	-1%	0
CC(C)NC(=O)N(C)C[C@H]1OCCCC[C@H](C)Oc2ccc(NC(=O)NC3CCCCC3)cc2C(=O)N([C@H](C)CO)C[C@@H]1C	.	9	.	.	3
O=Nc1ccc(NO)cc1	.	.	3%	0%	.
O=C(Nc1nccs1)c1cc(-c2ccccc2)nc2ccccc12	-13%	-12	11µM*	?	1
c1cncc(CSc2nnc(-c3cccnc3)n2Cc2ccco2)c1	-4%	.	5%	0%	.
COc1cc(/C=N/NC(=O)c2nnn(-c3nonc3N)c2C(C)C)ccc1O	-6%	-2	17%	2%	.
Cc1ccc(Cl)cc1NC(=S)Nn1cnnc1	?	-2	13µM*	?	1

Screening results from PubChem.
